Common to all, as to type: functional
The target in test [1] is Solute carrier family 2, facilitated glucose transporter member 1 (Homo sapiens) (UniProt P11166). In words: ST_JUDE_LEISH: Cytotoxicity at 2uM final concentration against transgenic Leishmania Mexicana promastigotes LmGLUT1 that are glucose transport deficient and complemented with the human glucose transporter GLUT1. Activity is measured by DNA content using SYBR green in vitro.

In test [2] the target is Hexose transporter 1 (Plasmodium falciparum) (UniProt O97467). The experiment in a line: ST_JUDE_LEISH: Cytotoxicity at 2uM final concentration against transgenic Leishmania Mexicana promastigotes LmPfHT that are glucose transport deficient and complemented with the Plasmodium falciparum hexose transporter. Activity is measured by DNA content using SYBR green in vitro.
The target in test [3] is Glucose transporter (Leishmania mexicana) (UniProt O61059). In words: ST_JUDE_LEISH: Cytotoxicity at 2uM final concentration against transgenic Leishmania Mexicana promastigotes LmGT2 that are glucose transport deficient and complemented with the L. Mexicana glucose transporter 2. Activity is measured by DNA content using SYBR green in vitro.

Chain of Solute carrier family 2, facilitated glucose transporter member 1 (Homo sapiens) (P11166 whole entry): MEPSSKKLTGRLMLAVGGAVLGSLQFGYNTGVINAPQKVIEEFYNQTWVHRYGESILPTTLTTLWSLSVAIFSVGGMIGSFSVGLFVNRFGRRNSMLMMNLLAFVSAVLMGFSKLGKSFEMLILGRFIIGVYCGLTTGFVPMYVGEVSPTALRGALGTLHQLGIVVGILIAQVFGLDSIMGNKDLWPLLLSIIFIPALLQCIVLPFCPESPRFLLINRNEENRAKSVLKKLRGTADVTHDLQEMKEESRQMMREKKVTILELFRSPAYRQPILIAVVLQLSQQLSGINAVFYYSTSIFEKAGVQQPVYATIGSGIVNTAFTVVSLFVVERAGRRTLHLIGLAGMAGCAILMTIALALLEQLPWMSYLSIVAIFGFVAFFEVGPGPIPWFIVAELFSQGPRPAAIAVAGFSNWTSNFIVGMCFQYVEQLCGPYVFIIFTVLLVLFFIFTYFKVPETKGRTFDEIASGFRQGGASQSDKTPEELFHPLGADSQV

One may read the inhibition as the drop in the measured response relative to a control, in per cent. For `c1ccc(COc2ccc(Cn3ccc(-c4ccc(-n5ccnc5)cc4)n3)cc2)cc1.c1ccc(COc2ccc(Cn3nccc3-c3ccc(-n4ccnc4)cc3)cc2)cc1`, the values for the inhibition in test [1], in test [2] and in test [3] were 0.24%, 1.54% and 1.48%, respectively.

For the compound `O=C(Cn1c(CCc2cccc(F)c2F)nc(=O)c2ccccc21)N(CCCN1CCCC1)Cc1ccc(-c2ccc(C(F)(F)F)cc2)cc1`, the figures for the inhibition in test [1], in test [2] and in test [3] were 8.01%, 7.63% and 9.22%, respectively.

Consider `CC(CN1CCN(C)CC1)C(=O)Nc1ccc(-c2ccc(-c3nc4cc(C(F)(F)F)ccc4[nH]3)cc2)cc1` (configuration not stated), for which the results for the inhibition in test [1], in test [2] and in test [3] were 6.67%, 4.86% and 2.49%, respectively.

As for `O=C(Nc1cccc(-c2nn3ncccc3c2-c2ccnc(Nc3cccc(-c4cnco4)c3)n2)c1)c1c(F)cccc1F`, the inhibition in test [1] worked out at 6.24%; in test [2] it was 7.13%; in test [3], 2.26%.

`CC(C)Cc1cn(-c2nc(-c3nc4ccccc4[nH]3)cs2)c2cc(Cl)ccc12`: the inhibition in test [1] stood at 6.36%; in test [2] it was 6.84%; in test [3], 7.38%.

For the compound `O=C(O)c1ccc(NC(=O)C2CC(=O)N(Cc3ccc(Cl)cc3)C(=Nc3ccc(Cl)cc3)S2)cc1` (configuration not stated), the inhibition in test [1] came out at 2.23%; in test [2], 2.86%; in test [3], 1.01%.

For `CCC(C)Oc1ccc2nc(N)nc(N)c2c1Cl` (configuration not stated), the inhibition is 41.2% in test [1], 55.9% in test [2] and 30% in test [3].

Consider `O=C(NCCN1CCCCC1)c1ccc(CNC(=O)c2ccc(O)c(-c3ccc(Cl)c(Cl)c3)c2)cc1`, for which the inhibition in test [1] was 0.15%; in test [2], 0.04%; in test [3], -0.59%.

As to `CCN(CC)c1ccc(NC(=S)NC2CCN(CCCCCNC(=O)/C=C/c3ccc(Cl)c(Cl)c3)CC2)cc1`, the inhibition in test [1] was found to be 5.28%; in test [2] it was 6.72%; in test [3], 6.22%.

Turning to `NC1CCN(c2nc(NCCCc3ccc(O)cc3)nc(NCc3ccccc3-c3ccccc3)n2)CC1`, the inhibition turned out to be 0.77% in test [1], 0.01% in test [2] and 1.09% in test [3].

`CC(C)C[C@H](NC(=O)OC(C)(C)C)C(=O)Nc1ccc(Cc2ccc(NC(=O)[C@H](CC(C)C)NC(=O)OC(C)(C)C)cc2)cc1`: the inhibition in test [1] came to 3.16%; in test [2], 3.22%; in test [3], 2.99%.

`CCN1CCc2nc3ccccc3c(C(=O)Nc3ccc(C#N)cc3)c2C1`: the figures for the inhibition in test [1], in test [2] and in test [3] were -0.12%, 3.74% and -1.04%, respectively.

As for `CCOc1cc2c(cc1OCC)C(c1ccc(O)c(Cl)c1)NCC2` (configuration not stated), the inhibition in test [1] is 11.9%; in test [2] it was 13.1%; in test [3] it was 10.3%.

Consider `Cn1ccc2c3c(N)nc(N)nc3ccc21`, for which the inhibition is 0.43% in test [1], 1.8% in test [2] and 1.34% in test [3].

As to `Cc1ccc(CNC(=O)c2ccc(CN3CCCN(Cc4ccsc4)CC3)cc2)cc1`, the inhibition in test [1] stood at 1.42%; in test [2], 0.79%; in test [3], 2.87%.

Regarding `CN1CCN(CCCN(Cc2csc(-c3ccc(CNCc4ccccc4)cc3)n2)C(=O)Nc2cccc(Cl)c2)CC1`, the inhibition is 1.91% in test [1], -0.25% in test [2] and 2.48% in test [3].

Consider `CCOC(=O)CNC(=O)c1cc(=O)c2ccccc2o1`, for which the inhibition was determined as 0.86% in test [1], 0.78% in test [2] and 0.44% in test [3].

For the compound `O=C(O)C[C@H](NC(=O)CCCNC(=O)c1cccc(-c2ccc(Cl)c(Cl)c2)c1)C(=O)O`, the values for the inhibition in test [1], in test [2] and in test [3] were -1.37%, 0.62% and 1.4%, respectively.

On to `CN(C(=O)c1snnc1-c1ccccc1)C1CCN(CCCCCNC(=O)/C=C/c2ccc(Cl)c(Cl)c2)CC1`, for which the inhibition in test [1] was determined as 3.47%; in test [2], 0.39%; in test [3], 3.46%.

`COc1ccccc1CCNc1nccc(N[C@@H](Cc2ccccc2)C(=O)NCc2cccs2)n1`: the inhibition in test [1] is 1.78%; in test [2] it was 1.77%; in test [3], -0.08%.

Turning to `O=C(Nc1ccc(N2CCCN(Cc3cccc(F)c3)CC2)cc1)c1ccc(F)cc1`, the inhibition in test [1] amounted to 4.73%; in test [2], 5.55%; in test [3], 5.51%.

With `Cc1ccccc1Oc1nc2ccccc2nc1SCC(=O)NC(C)C`, the inhibition is 2.29% in test [1], 2.25% in test [2] and -1.86% in test [3].

Regarding `CCCc1c(Cl)cc(CNCCCNc2nc3ccncc3[nH]2)cc1Cl`, the inhibition turned out to be 1.35% in test [1], 3.89% in test [2] and 1.39% in test [3].

Turning to `COc1ccc(CNc2nc(NCc3ccccc3)c3cc(OC)c(OC)cc3n2)cc1OC`, the values for the inhibition in test [1], in test [2] and in test [3] were 4.35%, 5.92% and 0.89%, respectively.

Consider `CCC[C@@H]([C@@H](CC(C)C)C(=O)N[C@@H](CCCCNC(=O)OCc1ccccc1)C(=O)Nc1ncccn1)N(O)C=O`, for which the figures for the inhibition in test [1], in test [2] and in test [3] were 19.1%, 21.5% and 17.1%, respectively.

Regarding `O=C(NCCN1CCCC1)c1ccc(-c2ccc(-c3nc4ccccc4[nH]3)s2)cc1`, the figures for the inhibition in test [1], in test [2] and in test [3] were 0.96%, -1.55% and 0.42%, respectively.

Take `CC1CCN(CCCNc2ccc(C(=O)Nc3ccc(C(F)(F)F)cc3)cc2[N+](=O)[O-])CC1`: the inhibition in test [1] came to 4.71%; in test [2] it was 1.65%; in test [3], 5.07%.

Take `COc1ccc2c(=NN=Cc3ccccc3F)cc(C)[nH]c2c1`: the inhibition is 1.77% in test [1], 1.74% in test [2] and 0.39% in test [3].

As for `O=C(Nc1ccccc1)Nc1ccc(-c2cccc(-c3nc4cc(C(F)(F)F)ccc4[nH]3)c2)cc1`, the figures for the inhibition in test [1], in test [2] and in test [3] were 4.44%, 0.5% and 2.05%, respectively.

For `CN(C)C(=O)c1ccc(CN(Cc2ccc(OC(C)(C)C)cc2)Cc2ccc3c(c2)OCCO3)cc1`, the inhibition stood at 0.59% in test [1], 2.04% in test [2] and 0.26% in test [3].

With `O=C(Nc1ccc(C(F)(F)F)cc1)NC1CCN(c2ccnc3cc(Cl)ccc23)CC1`, the inhibition in test [1] was determined as 6.47%; in test [2], 6.26%; in test [3] it was 4.68%.

For `O=C(Nc1cc(F)cc(F)c1)N[C@H]1CCN(CCCCCNC(=O)C2CC2c2ccc(Cl)c(Cl)c2)C1` (some centres not stated), the inhibition was -0.04% in test [1], 0.55% in test [2] and -1.55% in test [3].

As for `CCCCCCCC1CC(CC(=O)Nc2ccnc3ccc(OC)cc23)CN1C(=O)OC(C)(C)C` (configuration not stated), the inhibition in test [1] turned out to be 9.12%; in test [2], 11.2%; in test [3], 3.12%.

For the compound `Cc1cccc2nc(-c3ccc(-c4ccc(CN5CCC(CCN6CCCCC6)CC5)cc4)cc3)[nH]c12`, the values for the inhibition in test [1], in test [2] and in test [3] were 8.93%, 7.95% and -1.41%, respectively.
